Results on 9 sequences are retold here after PMC7862700, “An all-to-all approach to the identification of sequence-specific readers for epigenetic DNA modifications on cytosine”.

Common to all, as to assay: DAPPL (digital affinity profiling via proximity ligation, sequencing); 10 mM Tris-HCl pH 7.5, 50 mM NaCl, 1 mM DTT, 4% glycerol, room temperature, 30 min; GST-TFs on glutathione beads, 16-mer random dsDNA library, 0.1% formaldehyde crosslink after washing; high values mean tight binding
Common to all, as to conditions: protein: recombinant; tags: N-terminal GST; dsDNA, one strand shown

One experiment addresses T1, ERF (Homo sapiens, UniProt P50548 1-548).
T1 sequence: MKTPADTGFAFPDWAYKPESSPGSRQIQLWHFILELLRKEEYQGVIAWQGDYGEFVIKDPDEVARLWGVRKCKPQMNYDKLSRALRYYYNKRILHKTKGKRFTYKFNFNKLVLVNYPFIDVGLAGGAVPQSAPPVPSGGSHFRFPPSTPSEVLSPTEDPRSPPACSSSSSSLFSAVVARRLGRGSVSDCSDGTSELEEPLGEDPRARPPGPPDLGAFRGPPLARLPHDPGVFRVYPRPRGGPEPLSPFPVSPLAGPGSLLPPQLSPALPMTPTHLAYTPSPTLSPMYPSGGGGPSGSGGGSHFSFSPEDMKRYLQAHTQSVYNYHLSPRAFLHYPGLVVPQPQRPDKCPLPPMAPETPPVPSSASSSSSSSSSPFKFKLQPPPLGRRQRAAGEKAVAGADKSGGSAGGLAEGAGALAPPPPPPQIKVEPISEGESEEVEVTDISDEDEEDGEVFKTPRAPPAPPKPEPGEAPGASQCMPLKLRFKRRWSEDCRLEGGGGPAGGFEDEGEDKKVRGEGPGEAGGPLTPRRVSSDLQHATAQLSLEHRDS
The gist of the method:
(§1)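 In yeast, human transcription factors were expressed with a GST fusion, then pulled down on glutathione beads and given DNA barcodes. Pooled with a tag-only sample, they were exposed to 200 nmole of a 16-mer random double-stranded DNA library (Tris/NaCl/DTT/glycerol buffer, room temperature, 30 min), washed, crosslinked with 0.1% formaldehyde, proximity-ligated using BsaI/T4 ligase for 1 h at 37 °C, PCR-amplified and read on an Illumina NextSeq500. Each hexamer's frequency of reads for a factor, divided by the matching frequency for the tag-only sample, gives the binding signal.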

Another experiment has as its target T2, ETV3L (Homo sapiens, UniProt Q6ZN32 1-361).
T2 sequence: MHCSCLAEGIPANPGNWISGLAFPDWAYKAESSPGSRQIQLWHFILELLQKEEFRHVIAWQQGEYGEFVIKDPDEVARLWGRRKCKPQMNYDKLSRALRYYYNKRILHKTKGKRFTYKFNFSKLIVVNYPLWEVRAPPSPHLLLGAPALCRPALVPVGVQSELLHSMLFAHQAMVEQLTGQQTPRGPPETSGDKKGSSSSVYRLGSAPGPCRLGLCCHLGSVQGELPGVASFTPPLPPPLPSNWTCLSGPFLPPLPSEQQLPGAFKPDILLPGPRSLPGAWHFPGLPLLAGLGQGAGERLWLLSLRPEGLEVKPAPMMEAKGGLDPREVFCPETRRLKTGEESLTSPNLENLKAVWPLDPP
The gist of the method:
as §1

In another experiment the target is T3, ETS2 (Homo sapiens, UniProt P15036 1-469).
T3 sequence: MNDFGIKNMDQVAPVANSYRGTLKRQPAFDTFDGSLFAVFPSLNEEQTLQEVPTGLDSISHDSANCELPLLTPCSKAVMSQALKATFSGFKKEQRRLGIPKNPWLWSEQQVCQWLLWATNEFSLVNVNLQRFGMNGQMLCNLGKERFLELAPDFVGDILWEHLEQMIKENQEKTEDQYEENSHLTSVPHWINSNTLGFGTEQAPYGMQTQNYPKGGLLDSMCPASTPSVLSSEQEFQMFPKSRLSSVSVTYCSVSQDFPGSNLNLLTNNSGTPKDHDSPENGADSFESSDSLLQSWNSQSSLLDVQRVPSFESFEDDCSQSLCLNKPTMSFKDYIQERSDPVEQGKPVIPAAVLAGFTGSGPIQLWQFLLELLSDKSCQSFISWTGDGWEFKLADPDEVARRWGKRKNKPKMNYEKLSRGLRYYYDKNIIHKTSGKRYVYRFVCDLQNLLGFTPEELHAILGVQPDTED
Put shortly: as §1

Another experiment has as its target T4, SPDEF (Homo sapiens, UniProt O95238 1-335).
T4 sequence: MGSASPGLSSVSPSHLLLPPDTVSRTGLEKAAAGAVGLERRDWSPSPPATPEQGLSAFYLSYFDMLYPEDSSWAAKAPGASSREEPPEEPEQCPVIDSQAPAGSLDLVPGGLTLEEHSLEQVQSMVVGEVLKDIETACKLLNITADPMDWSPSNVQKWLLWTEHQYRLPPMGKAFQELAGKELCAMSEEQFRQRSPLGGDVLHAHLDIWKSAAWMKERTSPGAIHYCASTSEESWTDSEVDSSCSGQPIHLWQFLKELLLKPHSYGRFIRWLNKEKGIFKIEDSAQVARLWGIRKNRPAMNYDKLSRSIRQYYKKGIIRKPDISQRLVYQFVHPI
Put shortly:
as §1

Another experiment has as its target T5, ETV7 (Homo sapiens, UniProt Q9Y603 1-341).
T5 sequence: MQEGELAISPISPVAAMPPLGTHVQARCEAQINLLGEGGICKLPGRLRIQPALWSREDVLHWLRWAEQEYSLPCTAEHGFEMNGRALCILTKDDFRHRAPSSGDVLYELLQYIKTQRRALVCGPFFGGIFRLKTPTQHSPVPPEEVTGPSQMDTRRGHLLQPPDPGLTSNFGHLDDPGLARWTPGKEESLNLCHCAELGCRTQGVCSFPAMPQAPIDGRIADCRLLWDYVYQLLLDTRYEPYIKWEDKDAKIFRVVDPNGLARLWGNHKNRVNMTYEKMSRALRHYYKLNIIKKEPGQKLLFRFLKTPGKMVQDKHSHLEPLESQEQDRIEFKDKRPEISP
Put shortly: as §1

Another experiment addresses T6, ELF5 (Homo sapiens, UniProt Q9UKW6-2 1-255).
T6 sequence: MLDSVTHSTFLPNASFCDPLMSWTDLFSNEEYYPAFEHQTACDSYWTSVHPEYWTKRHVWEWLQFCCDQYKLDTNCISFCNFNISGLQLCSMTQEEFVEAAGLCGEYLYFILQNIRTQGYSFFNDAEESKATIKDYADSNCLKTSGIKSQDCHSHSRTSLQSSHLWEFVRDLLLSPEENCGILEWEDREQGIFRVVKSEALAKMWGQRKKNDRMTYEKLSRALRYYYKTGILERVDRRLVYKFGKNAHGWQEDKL
The gist of the method: as §1

The target of the next experiment is T7, ETV3 (Homo sapiens, UniProt P41162-2 1-143).
T7 sequence: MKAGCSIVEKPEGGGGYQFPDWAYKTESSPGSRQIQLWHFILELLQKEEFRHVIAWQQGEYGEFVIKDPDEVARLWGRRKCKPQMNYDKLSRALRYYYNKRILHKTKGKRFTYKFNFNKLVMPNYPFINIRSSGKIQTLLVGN
Put shortly:
as §1

A further experiment deals with ETV6 (Homo sapiens, UniProt P41212 1-452). The gist of the method:
as §1

ETV6, sequence (P41212 whole entry): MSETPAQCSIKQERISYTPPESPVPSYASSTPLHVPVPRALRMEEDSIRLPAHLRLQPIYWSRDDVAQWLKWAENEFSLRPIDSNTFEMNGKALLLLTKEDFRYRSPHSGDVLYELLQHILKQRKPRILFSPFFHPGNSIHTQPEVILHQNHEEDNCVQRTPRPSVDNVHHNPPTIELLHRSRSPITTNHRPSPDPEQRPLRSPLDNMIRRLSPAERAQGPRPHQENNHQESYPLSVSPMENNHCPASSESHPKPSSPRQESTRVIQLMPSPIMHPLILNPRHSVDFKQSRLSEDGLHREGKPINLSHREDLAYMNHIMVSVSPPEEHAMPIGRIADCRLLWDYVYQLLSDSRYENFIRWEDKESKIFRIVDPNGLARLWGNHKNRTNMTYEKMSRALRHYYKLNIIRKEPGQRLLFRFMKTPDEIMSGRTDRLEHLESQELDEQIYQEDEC

For the sequence CATTTG, the binding signal is 1.4 fold enrichment (6-mer frequency, TF over GST control) with ERF; 1.25 fold enrichment (6-mer frequency, TF over GST control) with ETV3L; 1.31 fold enrichment (6-mer frequency, TF over GST control) with ETS2; 1.25 fold enrichment (6-mer frequency, TF over GST control) with SPDEF; 1.3 fold enrichment (6-mer frequency, TF over GST control) in the experiment with ETV7; 1.18 fold enrichment (6-mer frequency, TF over GST control) with ELF5. For the same sequence, the binding signal in the experiment with ETV3 is 1.25 fold enrichment (6-mer frequency, TF over GST control); in the experiment with ETV6 it was 1.21 fold enrichment (6-mer frequency, TF over GST control).

In the case of TGTGCT, the binding signal with ERF is 1.19 fold enrichment (6-mer frequency, TF over GST control); with ETV3L, 1.12 fold enrichment (6-mer frequency, TF over GST control); with ETS2, 1.12 fold enrichment (6-mer frequency, TF over GST control); with SPDEF it was 1.31 fold enrichment (6-mer frequency, TF over GST control); with ETV7, 1.18 fold enrichment (6-mer frequency, TF over GST control); in the experiment with ELF5, 1.15 fold enrichment (6-mer frequency, TF over GST control). For the same sequence, the binding signal with ETV3 was 1.18 fold enrichment (6-mer frequency, TF over GST control); with ETV6, 1.22 fold enrichment (6-mer frequency, TF over GST control).

For the sequence AATAGT, the binding signal with ERF was 1.21 fold enrichment (6-mer frequency, TF over GST control); with ETV3L, 1.25 fold enrichment (6-mer frequency, TF over GST control); with ETS2, 1.13 fold enrichment (6-mer frequency, TF over GST control); with SPDEF it was 1.06 fold enrichment (6-mer frequency, TF over GST control); in the experiment with ETV7, 1.18 fold enrichment (6-mer frequency, TF over GST control); with ELF5, 1.18 fold enrichment (6-mer frequency, TF over GST control). Also, the binding signal with ETV3 was 1.3 fold enrichment (6-mer frequency, TF over GST control); with ETV6, 1.34 fold enrichment (6-mer frequency, TF over GST control).

On to TTTCCG, for which the binding signal in the experiment with ERF is 3.3 fold enrichment (6-mer frequency, TF over GST control); with ETV3L it was 3.52 fold enrichment (6-mer frequency, TF over GST control); in the experiment with ETS2, 3.92 fold enrichment (6-mer frequency, TF over GST control); with SPDEF it was 3.35 fold enrichment (6-mer frequency, TF over GST control); in the experiment with ETV7, 3.55 fold enrichment (6-mer frequency, TF over GST control); with ELF5, 5.34 fold enrichment (6-mer frequency, TF over GST control). Besides, the binding signal with ETV3 is 4.06 fold enrichment (6-mer frequency, TF over GST control); with ETV6, 4.37 fold enrichment (6-mer frequency, TF over GST control).

Regarding TTCATT, the binding signal in the experiment with ERF was 1.31 fold enrichment (6-mer frequency, TF over GST control); with ETV3L, 1.3 fold enrichment (6-mer frequency, TF over GST control); in the experiment with ETS2, 1.27 fold enrichment (6-mer frequency, TF over GST control); with SPDEF it was 1.24 fold enrichment (6-mer frequency, TF over GST control); with ETV7 it was 1.23 fold enrichment (6-mer frequency, TF over GST control); in the experiment with ELF5, 1.18 fold enrichment (6-mer frequency, TF over GST control). Moreover, the binding signal in the experiment with ETV3 was 1.16 fold enrichment (6-mer frequency, TF over GST control); with ETV6, 1.18 fold enrichment (6-mer frequency, TF over GST control).

With GTCTTT, the binding signal with ERF was 1.27 fold enrichment (6-mer frequency, TF over GST control); in the experiment with ETV3L, 1.27 fold enrichment (6-mer frequency, TF over GST control); with ETS2, 1.26 fold enrichment (6-mer frequency, TF over GST control); with SPDEF, 1.17 fold enrichment (6-mer frequency, TF over GST control); with ETV7 it was 1.28 fold enrichment (6-mer frequency, TF over GST control); with ELF5, 1.31 fold enrichment (6-mer frequency, TF over GST control). The binding signal is 1.26 fold enrichment (6-mer frequency, TF over GST control) in the experiment with ETV3 and 1.24 fold enrichment (6-mer frequency, TF over GST control) with ETV6.

As for TGTTCT, the binding signal was 1.39 fold enrichment (6-mer frequency, TF over GST control) with ERF; 1.43 fold enrichment (6-mer frequency, TF over GST control) with ETV3L; 1.18 fold enrichment (6-mer frequency, TF over GST control) in the experiment with ETS2; 1.22 fold enrichment (6-mer frequency, TF over GST control) with SPDEF; 1.22 fold enrichment (6-mer frequency, TF over GST control) in the experiment with ETV7; 1.37 fold enrichment (6-mer frequency, TF over GST control) in the experiment with ELF5. The binding signal with ETV3 was 1.27 fold enrichment (6-mer frequency, TF over GST control); with ETV6 it was 1.37 fold enrichment (6-mer frequency, TF over GST control).

With ACTATG, the binding signal with ERF is 1.15 fold enrichment (6-mer frequency, TF over GST control); with ETV3L, 1.2 fold enrichment (6-mer frequency, TF over GST control); with ETS2 it was 1.3 fold enrichment (6-mer frequency, TF over GST control); in the experiment with SPDEF it was 1.28 fold enrichment (6-mer frequency, TF over GST control); in the experiment with ETV7 it was 1.18 fold enrichment (6-mer frequency, TF over GST control); in the experiment with ELF5 it was 1.16 fold enrichment (6-mer frequency, TF over GST control). The binding signal with ETV3 was 1.25 fold enrichment (6-mer frequency, TF over GST control); in the experiment with ETV6, 1.19 fold enrichment (6-mer frequency, TF over GST control).

With CGCGCT, the binding signal with ERF is 1.44 fold enrichment (6-mer frequency, TF over GST control); with ETV3L, 1.18 fold enrichment (6-mer frequency, TF over GST control); with ETS2, 1.25 fold enrichment (6-mer frequency, TF over GST control); in the experiment with SPDEF, 1.14 fold enrichment (6-mer frequency, TF over GST control); with ETV7, 1.14 fold enrichment (6-mer frequency, TF over GST control); in the experiment with ELF5, 1.11 fold enrichment (6-mer frequency, TF over GST control). The binding signal in the experiment with ETV3 is 1.17 fold enrichment (6-mer frequency, TF over GST control); in the experiment with ETV6, 1.15 fold enrichment (6-mer frequency, TF over GST control).
